# Sfp PPTase inh: Sfp phosphopantetheinyl transferase inhibition; Biochemical Sfp PPTase activity, qHTS; Potency, µM, hits mostly inhibitors; 310,000 compounds, 3.5% hits;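 note: the enzyme is Sfp with the accession as filed and its product quenches rhodamine fluorescence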
#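 After 15 min at room temperature with compound, 15 nM Sfp received 5 uM rhodamine-CoA plus 12.5 uM BHQ-2-ybbR (50 mM Hepes pH 7.6, 10 mM MgCl2). Rate came from the fluorescence difference over 30 min, ex 525/em 598 nm.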
# VP16 counter: counter-screen for ROR gamma inhibitors: Gal4-VP16 reporter. Drosophila S2 Gal4-VP16 UAS-luciferase, luminescence, 20 h. Potency, µM (series often up to 53.6 µM), usual class: inhibitors. 310,000 compounds, 3.5% hits;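 note: Gal4-VP16 expression switched on by copper sulfate through the metallothionein promoter; nearly all actives have a fitted effect of over 50% in size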
# RORg inh: blocks mouse ROR gamma transcriptional activity; P51450; Drosophila S2 Gal4-RORgamma UAS-luciferase reporter, 20 h; Potency, µM (series often up to 53.6 µM), most hits filed as inhibitors; 310,000 compounds, 5.4% hits; AID 2551; note: nearly all actives have a fitted effect of over 60% in size
# Target sequence (P51450 whole entry, looked up, the tested form may be a part): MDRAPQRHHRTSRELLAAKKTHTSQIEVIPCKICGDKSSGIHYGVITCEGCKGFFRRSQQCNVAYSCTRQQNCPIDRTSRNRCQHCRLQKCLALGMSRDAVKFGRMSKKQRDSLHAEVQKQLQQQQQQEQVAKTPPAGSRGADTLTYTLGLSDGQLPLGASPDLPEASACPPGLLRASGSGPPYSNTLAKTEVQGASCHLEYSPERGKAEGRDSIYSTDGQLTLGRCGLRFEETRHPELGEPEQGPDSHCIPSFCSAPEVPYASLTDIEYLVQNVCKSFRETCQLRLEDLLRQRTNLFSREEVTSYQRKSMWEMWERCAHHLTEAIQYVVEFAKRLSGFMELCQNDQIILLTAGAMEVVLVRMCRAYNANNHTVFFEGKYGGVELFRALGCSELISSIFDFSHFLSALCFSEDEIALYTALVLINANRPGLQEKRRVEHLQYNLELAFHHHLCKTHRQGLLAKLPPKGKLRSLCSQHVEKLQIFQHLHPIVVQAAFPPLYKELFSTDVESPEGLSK
#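 In this cell-based reporter format, copper sulfate (700 uM final) drives Gal4–ROR gamma fusion expression from a metallothionein promoter in Drosophila Schneider cells; compounds preincubated 1 hr, reporter read after 20 hr at ambient temperature.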
# PLK1 PBD block: inhibitors of human PLK1 polo-box domain binding; P53350; Plk1 PBD binding of FITC phosphopeptide, fluorescence polarization; Potency, µM, usual class: inhibitors; 360,000 compounds, 2.8% hits; AID 720504; note: series mostly up to about 57 µM; nearly all actives have a fitted effect of over 65% in size
# ALDH1A1 block: inhibitors of human aldehyde dehydrogenase 1A1; 220,000 compounds, 7.3% hits; Potency, µM (highest dose often 75.3 µM), actives largely listed as inhibitors; Purified ALDH1A1, NADH fluorescence, propionaldehyde substrate; active = well fitted inhibition curve with a large enough effect, not every such curve was filed as active; inconclusive = small, poorly fitted or top-dose-only effect, or another doubt; inactive = no such curve, though single readings can be large or run the other way
# A number is an active result; . = inactive; ? = inconclusive; / = no result given; [ ] = another dose, or the depositor's remark. In the library only some 12% were active in any assay of this set; here they are far more common. Unless noted, calls come from the whole dose curve; as a rule, active = well fitted curve in the direction sought with a large enough effect; inconclusive = small, poorly fitted or top-dose-only effect, or another doubt; inactive = no such curve, though single readings can be large; an effect the other way counts as inactive or inconclusive.
SMILES,Sfp PPTase inh,VP16 counter,RORg inh,PLK1 PBD block,ALDH1A1 block
COc1ccc(C)cc1NC(=O)c1ccoc1C,.,.,.,.,.
C=CCn1c(CNC(=O)c2ccco2)nnc1SCC(=O)c1ccc(F)cc1,.,.,.,.,/
N#C/C(=C/c1ccco1)C(N)=S,10µM,.,.,.,/
CCCCNC(=O)C[C@@H]1C[C@@]2(C(=O)OC)CCCCC=C2N(Cc2ccc(Cl)cc2Cl)C1=O,/,/,/,.,/
Cc1cc(N/N=C2/CCCc3ccccc32)nc2ccccc12,?,11µM,2µM,.,.
COc1ccccc1/C=C/C=N/n1c(-c2ccc(F)cc2)n[nH]c1=S,.,.,2µM,?,?
Clc1cccc(/C=N/Nc2nc(Cl)nc3ccccc23)c1,.,.,2µM,.,?
CN(C)S(=O)(=O)c1ccc(=S)[nH]c1,?,.,.,23.8µM,1µM
COc1ccc(C(=O)NC(=S)NNC(=O)c2ccccc2O)cc1,.,.,.,.,/
Cc1nc2c(-c3ccc(Cl)cc3)cnn2c(N)c1-c1ccc(F)cc1,.,.,.,.,/
C/C(=N\Nc1nc(-c2ccccc2O)nc2ccccc12)c1ccccc1,.,?,4.5µM,.,.
Cc1ccc(C(=O)NNC(=O)c2n[nH]c(=O)c3ccccc23)cc1C,/,/,/,.,/
COc1ccc(-c2cc(=O)c3cc(OC)ccc3o2)cc1,?,.,.,.,?
S=C(NCCc1ccccc1)NC1CCC(NC(=S)NCCc2ccccc2)CC1 (stereo not drawn),.,.,.,.,.
COc1cc(/C=N/NC(=O)c2ccc(COc3cc(C)ccc3C(C)C)cc2)cc(OC)c1O,.,16µM,?,.,.
CCc1cccc(CC)c1NC(=O)c1cccc(NC(=O)c2ccccc2)c1,.,.,.,.,.
N/C(=N\OC(=O)CCCc1ccccc1)c1ccccn1,.,.,.,.,.
CCC(C)(C)NC(=O)CN(Cc1ccccc1Cl)C(=O)CCC(=O)Nc1cc(C)ccn1,20µM,.,.,.,14µM
COc1ccc2c(c1)c(C(=O)OCCN(C)C)c(C)n2C,.,.,.,.,.
Cc1sc(NC(=S)NC(=O)C(C)(C)C)c(C(N)=O)c1C,?,.,.,?,7.9µM
c1ccc2nc(-c3nc4ccccc4o3)ccc2c1,?,10µM,.,.,?
CCOC(=O)c1cc2c(=Cc3ccc(N(C)C)cc3)c3ccccc3n2[n+]1C,/,/,/,13.4µM,/
CC[C@H](C)[C@@H](NC(=O)O[C@@H]1Cc2cc(Br)ccc2O[C@H]1c1cccc(OC)c1)C(=O)OC,.,.,.,/,.
CCCn1c(C)nc2c(N3CCOCC3)nc(C)nc21,.,.,.,/,.
COCCNC(=S)Nc1ccc(N2CCCCC2)cc1,13µM,.,?,3.8µM,8.9µM
SMILES,Sfp PPTase inh,VP16 counter,RORg inh,PLK1 PBD block,ALDH1A1 block
COc1cccc(C(C(=O)NCC2CCCO2)N(CC2CCCO2)C(=O)CN2C(=O)c3ccccc3S2(=O)=O)c1 (stereo not drawn),.,.,.,.,14µM
NC(N)=NCCC[C@H](N)C(=O)NCC(=O)N[C@@H](CC(=O)O)C(=O)O,.,.,.,/,/
COC(Cc1n[nH]c(=S)n1-c1ccccc1)OC,.,.,.,.,.
CCOC(=O)c1cc(C#N)c(N2CCN(C(=O)c3cccc(C(F)(F)F)c3)CC2)nc1C(F)(F)F,.,.,?,.,?
Cc1cc(Nc2ccc3ccccc3c2)n2ncnc2n1,.,?,6.3µM,.,?
CC(C)(SCc1ccccc1)[C@H](N)C(=O)O,/,/,/,/,.[13.5 µM]
Cc1ccc(SCc2cc(=O)c3c(=O)n(-c4ccccc4)[nH]c3[nH]2)cc1,71µM,.,.,.,.
CCOC(=O)c1sc(NC(=O)CSc2nc(C)cc(C)n2)c(C#N)c1C,.,.,.,.,.
CC1=C(C(=O)Nc2ccccc2)C2(CCCCC2)C(C#N)=C(SCC(N)=O)N1,.,.,.,3.36µM,.
O=C(c1ccncc1)N1CCC2(CCCN(Cc3ccncc3)C2)CC1,.,.,.,/,.
CCN(CC)C(=S)SCC(=O)c1ccc(Br)cc1,.,.,.,.,8.9µM
COc1ccc(/C=N/Nc2ncnc3sc4c(c23)CCCC4)cc1OC,.,4µM,3.2µM,.,.
O=C(Nc1ccc(C(F)(F)F)cc1)C1CCN(S(=O)(=O)c2ccc(N3CCCC3=O)cc2)CC1,.,3.5µM,.,.,/
COc1ccc(CCC(=O)NCc2ccc3c(c2)OCO3)cc1,.,.,.,.,/
CCOCCCNC(=O)c1ccc(N2CCCC2)c(NS(=O)(=O)c2ccc(C)cc2)c1,.,.,.,.,7.94µM
Cc1nc(NC(=O)c2ccccc2)sc1C,.,.,?,.,/
COc1ncc(-c2ccc(N3C(c4ccsc4)=Cc4ccc(F)cc4C3CC(C)=O)cc2)cn1 (stereo not drawn),/,/,/,.,/
CCCC(=O)N1CCC1(C)C(=O)Nc1ccc2scnc2c1 (stereo not drawn),/,/,/,.,/
COC(=O)c1ccccc1NC(=O)CSc1nc2ccsc2c(=O)n1Cc1ccc(C(=O)O)cc1,/,/,/,.,/
COc1ccc2oc(-c3ccc(O)cc3)cc(=O)c2c1,.,25µM,25µM,/,?
O=C(/C=C/c1ccc(Cl)cc1)NC(=S)Nc1ccc(CN2CCOCC2)cc1,.,6.3µM,4µM,.,.
Cc1ccc([C@H]2C[C@H](O)[C@@H](n3cc(C4CC4)nn3)CN2C(=O)c2cccs2)cc1,/,/,/,.,/
NC(=S)n1[nH]c(-c2ccccc2)c(N=Nc2ccccc2C(=O)N2CCOCC2)c1=O,?,.,2µM,.,?
O=C(NCc1ccc(OC(F)(F)F)cc1)C1CC2Cn3c(nc4ccccc43)C2N1c1ccccc1 (stereo not drawn),.,.,.,.,/
CC(/C=C/c1ccco1)=N\NC(=O)c1cc(C)[nH]n1,18µM,.,?,.,.
SMILES,Sfp PPTase inh,VP16 counter,RORg inh,PLK1 PBD block,ALDH1A1 block
CC(C)CCN=Cc1c(O)n(-c2ccccc2)c(=O)c2ccccc12,56µM,.,.,.,.
Cc1cccc(/C=N/NC(=O)c2ccc(Br)cc2)c1,.,.,18µM,.,.
CCc1ccc(NC(=O)c2cc(C)no2)cc1,.,?,.,.,/
Clc1ccccc1/C=C/c1nc(-c2cccnc2)no1,.,.,2µM,.,/
CCC(/C=C1\Sc2ccc(OC)cc2N1CCO)=C\c1sc2ccc(OC)cc2[n+]1CCO,22µM,?,.,?,?
CCn1nnnc1SCC(=O)N(C)C1CCS(=O)(=O)C1 (stereo not drawn),/,/,/,.,/
CN1CCCN(C)C1c1cc([N+](=O)[O-])ccc1O,/,/,/,/,.[13.5 µM]
CCC1(CC)C(=O)C2=C3C1[C@H](C(=O)OC)CC(C(=O)OC)C[C@H]3[C@H]1C(=O)N(C)C(=O)[C@H]1[C@H]2C (stereo partly drawn),.,.,.,/,/
O=S(=O)(Cc1cc(Sc2ccc(Cl)cc2)nc(-c2ccccc2)n1)c1ccccc1,.,.,.,.,.
